Compounds with a hit are over-represented: about 9% of the library has one in this group of screens.
IMPase inh = cell-permeable inhibitors of inositol monophosphatase (IMPase); P97697; CHO-M1 cells, IP1 accumulation, HTRF TR-FRET ratio; inhibition (IP1 accumulation), % at 46.1 µM; 120,000 tested, under 10 active; AID 901; active means well fitted curve in the direction sought with a large enough effect in the signal ratio, not every such curve was filed as active; inconclusive means small, poorly fitted or top-dose-only effect, or a change in a side signal; inactive means no such curve, though single readings can be large or run the other way; the % refers to the signal ratio;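 further: cells stimulated with carbachol in lithium chloride buffer; plate controls were DMSO basal wells for no effect and reference inhibitor wells for full effect; higher means more IMPase inhibition seen as more IP1 and lower FRET ratio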
Target sequence (P97697 whole entry, looked up): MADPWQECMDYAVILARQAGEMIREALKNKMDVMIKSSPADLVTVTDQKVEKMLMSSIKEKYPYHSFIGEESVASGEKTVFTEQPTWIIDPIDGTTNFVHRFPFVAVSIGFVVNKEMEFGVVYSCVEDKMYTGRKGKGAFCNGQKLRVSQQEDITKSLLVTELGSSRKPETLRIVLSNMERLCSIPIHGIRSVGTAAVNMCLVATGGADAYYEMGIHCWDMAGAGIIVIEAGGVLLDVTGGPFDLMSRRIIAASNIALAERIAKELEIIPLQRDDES
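CHO-M1 cells (CHO stably expressing M1 receptor), compound up to 46 uM final, stimulated with carbachol (50 uM as added) in buffer with 50mM LiCl, pH 7.4, 30 min at 37C. Cytosolic IP1 read by TR-FRET; AC50 from Hill fits.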
HPGD block = blocks human HPGD enzyme activity; purified HPGD, NADH fluorescence kinetic, PGE2 substrate; P15428; 150,000 tested, 4.3% active; Potency, µM, inactives show at the top dose activity change, negative = inhibition, actives largely listed as inhibitors; further: potency means the concentration at half of the fitted maximal effect
Target sequence (P15428 whole entry, looked up): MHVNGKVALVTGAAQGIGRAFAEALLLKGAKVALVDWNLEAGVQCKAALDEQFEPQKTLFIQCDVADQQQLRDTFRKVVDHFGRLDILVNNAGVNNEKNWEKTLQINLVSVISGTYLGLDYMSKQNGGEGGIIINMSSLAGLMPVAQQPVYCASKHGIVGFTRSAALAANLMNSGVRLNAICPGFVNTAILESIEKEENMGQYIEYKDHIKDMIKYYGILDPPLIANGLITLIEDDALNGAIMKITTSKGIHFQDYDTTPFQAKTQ
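NADH formation kinetics: reaction with 30 uM PGE2 and 1 mM NAD+ (final), 20 nM enzyme, Tris-HCl pH 8 with Tween 20, after 15 min compound preincubation at room temperature. Fluorescence change, last versus first of five reads.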
ALDH1A1 block = ALDH1A1 (human) enzyme inhibition; Potency, µM (doses to about 75.3 µM), for the others: at the top dose activity, negative = inhibition, actives largely listed as inhibitors; Purified ALDH1A1, NADH fluorescence, propionaldehyde substrate; 220,000 tested, 7.3% active;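 further: potency means the concentration at half of the fitted maximal effect; plate controls were no enzyme wells and a reference inhibitor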
Starred values were filed as active, the others as inactive; ? = inconclusive; . = no result given; [ ] = dose if it differs, or a comment. Unless noted, the call rests on the fitted dose curve; in most records, active means well fitted inhibition curve with a large enough effect (not every such curve was filed as active); inconclusive means small, poorly fitted or top-dose-only effect, or another doubt; inactive means no such curve, though single readings can be large or run the other way. Unless noted, on the % scale 0 is the no-effect control and ±100 the full control effect.

SMILES	IMPase inh	HPGD block	ALDH1A1 block
CCCCCC1=C2CNC(CCC)(C(=O)OC)C=C2C(C)C1=O (stereo not given)	.	-21.6%	28.2µM*
c1csc(C2Nc3cccc4cccc(c34)N2)c1	3.6	?	?
Cc1ccc(NC(=O)CCCc2nc3ccccc3s2)c(O)c1	.	.	-0.8%
COc1cc(C(=O)N/N=C(\Cc2ncc[nH]2)c2ccccc2)cc(OC)c1OC	.	.	2.8%
CC1=NN(c2ccccc2)C(=O)C1(C)[N+](=O)[O-] (stereo not given)	.	-11.6%	11.5%
CC(=O)OC(C)CS(=O)(=O)c1ccccc1 (stereo not given)	.	.	9.4%
O=C(Oc1ccccc1)N1CCC2(CCCN(c3ccccn3)C2)CC1	.	-25.3%	?
Cc1cc(C)cc(NC(=O)CN2CCN(c3ncccn3)CC2)c1	4.8	-13.5%	?
Cc1noc(C)c1-c1ccc2ncnc(Nc3ccc(F)cc3)c2c1	.	.	-14.7%
CC(=O)NCCNc1nc(-c2cccc(C#N)c2)nc2ccccc12	.	.	-7.5%
CO[C@H]1COC(=O)C/C=C\[C@H](C)[C@@H](NS(=O)(=O)c2ccc(C)cc2)COC(=O)C/C=C\[C@@H]1C	.	.	-13.4%[13.5 µM]
C[C@@H](C(=O)Nc1ccc2ccccc2c1)[C@@H]1C[C@@]1(C)[C@@H](NS(=O)(=O)c1ccc2ccccc2c1)c1ccccc1	.	?	-7.9%
CC(=O)NC(Cc1cccc(F)c1)C(=O)NC1CCN(c2nnnn2-c2ccccc2)CC1 (stereo not given)	.	.	1.41µM*
O=C(NCc1ccc(Cl)cc1)C1CCN(S(=O)(=O)c2cc([N+](=O)[O-])ccc2Cl)CC1	0.7	-5.3%	1.41µM*
C[N+](C)(C)CCOc1ccc([N+](=O)[O-])cc1	.	.	0.2%
CCCN(CC(=O)Nc1ccc(Cl)cc1Cl)C(=O)/C=C/c1ccco1	4.1	-2.6%	0.224µM*
C=CCn1c(SCCN2CCCC2)nc2c([nH]c3ccccc32)c1=O	.	.	-10.8%
O=C(COC(=O)c1cccc(S(=O)(=O)N2CCc3ccccc32)c1)Nc1ncc(Cl)cc1Cl	.	-8.5%	-4.0%
CCCCCCCCCCCCCCC[C@@H](O)[C@@H](N)CO	-6.8	-7.1%	2.4%
CC(OC(=O)c1cccs1)C(=O)NCc1ccc2c(c1)OCO2 (stereo not given)	1.2	28.2µM*	3.6%
Cc1ccc(C)c(S(=O)(=O)NC(CCC(N)=O)C(=O)O)c1 (stereo not given)	10.6	.	1.7%
COc1ccc(-c2nnc(SCC(=O)Nc3c(C)cccc3C)nc2-c2ccc(OC)cc2)cc1	-9.5	.	.
CCOC(=O)c1c(NC(=O)CSc2nnc(C)c(=O)[nH]2)sc(C)c1C	.	.	2.0%
Cc1ccc(C(C2=C(O)CC(C)(C)CC2=O)C2C(=O)CC(C)(C)CC2=O)o1 (stereo not given)	-5.8	3.55µM*	14.1µM*
COc1ccc(Cc2nn3c(-c4ccccc4OC)nnc3s2)cc1	0.2	28.2µM*	11.2µM*
SMILES	IMPase inh	HPGD block	ALDH1A1 block
C/C(=N\NC(=O)c1cccc(Cl)c1)C1C(=O)c2ccccc2C1=O	.	?	12.6µM*
Cc1ccc(NC(=O)CSc2nc3ccc(Br)cc3[nH]2)c(C)c1	11.5	.	.
CC(Oc1ccc(Cl)cc1)C(=O)NNC(=S)NC(=O)c1ccco1 (stereo not given)	.	-5.1%	?
CCn1cc(C(=O)OCC(=O)Nc2ccc(S(=O)(=O)N3CCCC3)cc2)c(=O)c2ccc(C)nc21	1.9	-4.2%	?
COC(=O)c1cnn(-c2nc(OC)cc(OC)n2)c1C	.	-4.3%	-1.2%
C=CCn1c(Cc2cccc3ccccc23)n[nH]c1=S	.	28.2µM*	-7.9%
CCOC(=O)C1=C(CC)Nc2ccccc2N=C1NC(=O)c1ccc(S(=O)(=O)N2CCCC2)cc1	.	.	14.1µM*
CC(C)CC(NC(N)=O)C(=O)Nc1ccc2c(c1)OCO2 (stereo not given)	.	.	17.8µM*
Cc1ccc(/C=N/N2CCN(c3ccc(Cl)cc3)CC2)o1	-1.4	-2.9%	1.4%
Nc1nc(-c2cccc(NS(=O)(=O)c3ccccc3)c2)cs1	4.0	11.2µM*	7.94µM*
COc1cc(C(=O)OCC(=O)c2c(N)n(C)c(=O)n(C)c2=O)ccc1OCCC(C)C	.	.	2.9%
COc1ccc(/C=N/NC(=O)C(Cc2c[nH]c3ccccc23)NC(=O)OCC(C)C)cc1[N+](=O)[O-] (stereo not given)	3.0	-8.0%	12.6µM*
O=C(/C=C/NNC(=O)c1ccc(Br)cc1)c1ccccc1	6.8	-19.8%	10µM*
CCCOCC1CC(CCc2nc(=S)[nH][nH]2)C(=O)O1 (stereo not given)	.	-24.4%	2.1%
N#C/C(=C\c1cccc([N+](=O)[O-])c1)C(=O)NCC1CCCO1 (stereo not given)	.	.	1.9%
O=C(CCC(=O)c1ccc(F)cc1)Nc1cccc(S(=O)(=O)Nc2cccc(Cl)c2)c1	.	?	-1.6%
C=CCNC(=O)/C(C#N)=C/c1ccc(C)o1	.	.	-14.5%
C=CCOc1ccc(/C=N/O)cc1Cl	.	-18.8%	3.4%
COc1ccc(OC)c(NC(=O)C2CCCN(S(=O)(=O)c3cccc4cccnc34)C2)c1 (stereo not given)	1.2	-3.4%	14.2%
CCOc1ccc(CCNC(=O)c2nnc(Cc3ccc(Cl)cc3Cl)o2)cc1OCC	6.1	.	.
CC(/C=N/NC(=O)c1nn(C)c(C)c1Br)=C\c1ccccc1	.	-15.5%	-1.6%
COc1ccccc1N1CCN(S(=O)(=O)CC23CCC(CC2=O)C3(C)C)CC1 (stereo not given)	-4.3	4.7%	-9.5%
COc1cccc(S(=O)(=O)c2nc(C)c3c(n2)CCC3)c1	.	.	6.31µM*
Cc1c(CNC(=O)c2c([N+](=O)[O-])cnn2C)cnn1C	.	.	7.1%
CCOc1ccc(NC(=O)N2CCC(NC(=O)C(Cc3ccc(OC)c(OC)c3)NC(C)=O)CC2)cc1 (stereo not given)	1.4	3.3%	0.0562µM*
SMILES	IMPase inh	HPGD block	ALDH1A1 block
CS(=O)(=O)N1N=C(c2ccco2)CC1c1ccc(Cl)cc1 (stereo not given)	-7.4	-6.7%	8.91µM*
CN(C)/C=C/c1oc2ccc(O)cc2c1[N+](=O)[O-]	.	.	15.0%
NC(=O)c1cc(C(=O)c2ccccc2Cl)c[nH]1	.	.	8.91µM*
O=C(c1ccc(Cl)cc1)N1CCN(c2cc(=O)[nH]nc2-c2ccccc2)CC1	5.6	0.7%	-9.7%
CC(=O)NCCc1cc2ccc(C)cc2[nH]c1=O	1.9	-19.8%	2.4%
Cc1cccc(-c2n[nH]c(=S)n2Cc2ccccc2)c1	2.4	?	?
COc1ccc(N2C(=O)CC(N3CCN(S(=O)(=O)c4c(F)cccc4F)CC3)C2=O)cc1OC (stereo not given)	-2.9	-17.5%	14.1µM*
Cc1[nH]nc2c1C(c1ccc(OC(=O)c3ccco3)cc1)C(C#N)=C(N)O2 (stereo not given)	-6.9	-13.5%	?
CC(C)CCCC(C)C1CCC2C3CC(O)[C@@]4(O)CC(O)CC[C@@]4(C)C3CC[C@@]12C (stereo not given in full)	.	-19.5%	6.6%
O=C(NCc1ccccc1)C1=C[C@@H](C2CC2)C[C@@H](OCCCCO)O1	.	.	-15.7%
O=C(COC(=O)c1ccc(Br)cc1)NCCC1=CCCCC1	.	.	3.8%
Cn1cccc1/C=N/n1c(-c2ccc(Cl)cc2)n[nH]c1=S	9.9	3.98µM*	10.7%
O=C(O)[C@H]1[C@H](C(=O)O)[C@H](C(=O)O)C[C@@H]1C(=O)O	.	-9.7%	1.3%[13.5 µM]
O=C(NCc1ccc(Cl)cc1)C(=O)NCC1OCCN1S(=O)(=O)c1cccs1 (stereo not given)	.	-1.9%	?
Cc1cc(N2CCOCC2)ccc1/C=C1\SC(=O)N(C(C)C)C1=O	2.8	-17.1%	5.01µM*

Source: PubChem (National Center for Advancing Translational Sciences (NCATS))
